Results reported in publication PMC4336329 (PLoS ONE, 2015).
In all, about 310,000 compounds went through this assay and about 14,000 (4.5%) showed an effect of 50% or more. The effect is printed as a negative number. This is one part of a sample in which strong results are shown more often than they occur.
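Further: peak tail current of the secondary pulse compared with the same well before compound.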

These molecules were tested against human ether-à-go-go-related gene (hERG) potassium channel (human, UniProt Q12809) (assay: primary screen, population patch clamp on CHO cells stably expressing hERG; higher = less effect of the substance).
Chain of human ether-à-go-go-related gene (hERG) potassium channel (Q12809 whole entry, looked up): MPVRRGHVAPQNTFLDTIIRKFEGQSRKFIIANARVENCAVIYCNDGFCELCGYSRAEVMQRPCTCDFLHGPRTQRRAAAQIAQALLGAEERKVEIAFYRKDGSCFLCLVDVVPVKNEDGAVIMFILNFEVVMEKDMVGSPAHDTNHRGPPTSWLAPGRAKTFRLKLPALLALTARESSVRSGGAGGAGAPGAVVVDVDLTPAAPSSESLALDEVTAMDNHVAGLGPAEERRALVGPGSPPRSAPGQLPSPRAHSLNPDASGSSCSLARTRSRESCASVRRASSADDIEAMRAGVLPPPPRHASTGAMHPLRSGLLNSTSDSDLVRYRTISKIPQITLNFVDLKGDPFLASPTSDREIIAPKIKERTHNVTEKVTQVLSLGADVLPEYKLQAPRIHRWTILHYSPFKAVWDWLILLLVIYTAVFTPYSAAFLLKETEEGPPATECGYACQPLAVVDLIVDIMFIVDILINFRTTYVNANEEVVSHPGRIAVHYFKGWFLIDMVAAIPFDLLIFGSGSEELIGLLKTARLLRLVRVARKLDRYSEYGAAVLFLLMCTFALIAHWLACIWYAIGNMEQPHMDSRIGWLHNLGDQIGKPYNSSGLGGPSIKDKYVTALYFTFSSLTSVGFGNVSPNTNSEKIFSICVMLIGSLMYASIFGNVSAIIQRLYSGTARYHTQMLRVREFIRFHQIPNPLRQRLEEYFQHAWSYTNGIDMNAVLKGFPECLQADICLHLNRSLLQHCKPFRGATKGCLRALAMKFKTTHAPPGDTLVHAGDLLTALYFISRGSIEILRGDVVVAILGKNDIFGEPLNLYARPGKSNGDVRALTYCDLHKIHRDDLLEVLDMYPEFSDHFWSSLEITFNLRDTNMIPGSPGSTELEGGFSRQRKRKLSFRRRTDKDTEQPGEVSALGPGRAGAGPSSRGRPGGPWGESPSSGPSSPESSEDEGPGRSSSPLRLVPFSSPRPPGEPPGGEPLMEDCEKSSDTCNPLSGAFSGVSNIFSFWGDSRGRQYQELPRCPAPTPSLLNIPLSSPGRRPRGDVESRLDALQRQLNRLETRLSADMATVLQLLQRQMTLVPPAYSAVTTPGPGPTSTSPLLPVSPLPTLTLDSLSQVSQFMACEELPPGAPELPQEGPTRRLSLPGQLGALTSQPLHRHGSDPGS
In the case of `Cc1ccc(C(=O)NCCN2CCOCC2)cc1`, the “hERG current change (%, negative = inhibition) at 10uM” value is reported as 12%.
`Cc1nc(N2CCN(c3ccccn3)CC2)c2c(C)c(C(=O)Nc3ccc(F)cc3Cl)sc2n1` was tested, and the “hERG current change (%, negative = inhibition) at 10uM” value was -41.6%.
With `CCn1nc(C)c(/C=N/NC(=O)c2nc3nc(C)cc(C)n3n2)c1C` the “hERG current change (%, negative = inhibition) at 10uM” value was 14.1%.
`CCOc1ccccc1C(=O)NCCC(=O)O` was tested, and the “hERG current change (%, negative = inhibition) at 10uM” value was 8.38%.
In the case of `CC(C)C[C@@H](CN=[N+]=[N-])N1CCN(CC(C)C)CCC1=O`, the “hERG current change (%, negative = inhibition) at 10uM” value is reported as -3.55%.
For `Br.CCS(=O)CCSC(=N)N` (centres unmarked), the “hERG current change (%, negative = inhibition) at 10uM” value was 19.2%.
`CC(C)NC(=O)[C@@H]1CSC2c3ccccc3C(=O)N21` (some centres unmarked) was tested, and the “hERG current change (%, negative = inhibition) at 10uM” value was 12.7%.
With `N=c1c(C(=O)NCCc2ccccc2)cc2c(=O)n3ccccc3nc2n1CCCN1CCOCC1` the “hERG current change (%, negative = inhibition) at 10uM” value was -76.2%.
For `O=C(COC(=O)c1ccccc1C(=O)N1CCN(c2ccccc2)CC1)Nc1ccc(F)cc1`, the “hERG current change (%, negative = inhibition) at 10uM” value was -21.6%.
In the case of `Br.COc1cccc(C(=O)CSc2nccn2C)c1`, the “hERG current change (%, negative = inhibition) at 10uM” value is reported as 24.2%.
For `Cc1cc(F)ccc1NS(=O)(=O)c1c(C)nc2scc(C)n2c1=O`, the “hERG current change (%, negative = inhibition) at 10uM” value was -35.8%.
In the case of `O=C1CN(C(=O)/C=C/c2cccc(Cl)c2)c2ccccc2N1`, the “hERG current change (%, negative = inhibition) at 10uM” value is reported as -21.4%.
`CC(NC(=O)C[n+]1cccc(Br)c1)c1ccccc1.[Cl-]` (centres unmarked) was tested, and the “hERG current change (%, negative = inhibition) at 10uM” value was 17.6%.
For `CCOc1ccc(N(CC(=O)N2CCN(Cc3ccccc3)CC2)S(C)(=O)=O)cc1`, the “hERG current change (%, negative = inhibition) at 10uM” value was -12.2%.
In the case of `COc1c(Cl)cc(Cl)cc1C(=O)Nc1ccc(CN2CCCCC2)cc1`, the “hERG current change (%, negative = inhibition) at 10uM” value is reported as -65.1%.
With `NC(=O)C1CCN(Cc2cccc(OCc3ccccc3)c2)CC1.O=C(O)C(=O)O` the “hERG current change (%, negative = inhibition) at 10uM” value was -12%.
`Cc1cc(OCC(=O)OC(C)(C)C)c2c3c(c(=O)oc2c1)CCC3` was tested, and the “hERG current change (%, negative = inhibition) at 10uM” value was 5.64%.
In the case of `Cc1ccc2c(C(=O)CN3CCC(C(N)=O)CC3)c(C)[nH]c2c1`, the “hERG current change (%, negative = inhibition) at 10uM” value is reported as 5.21%.
In the case of `O=C(CSc1ccccc1)NCC1(N2CCCCC2)CCCCC1`, the “hERG current change (%, negative = inhibition) at 10uM” value is reported as -0.798%.
With `O=C(/C=C/c1ccc(Cl)cc1)N1CCN(c2c(Cl)cccc2[N+](=O)[O-])CC1` the “hERG current change (%, negative = inhibition) at 10uM” value was -58%.
`N#C/C(=C/c1ccc(N2CCCC2)c([N+](=O)[O-])c1)c1nc2ccccc2[nH]1` was tested, and the “hERG current change (%, negative = inhibition) at 10uM” value was -3.43%.
`O=C(NC1CCCN(Cc2ccc(Cl)cc2)C1)c1cccc(F)c1` (centres unmarked) was tested, and the “hERG current change (%, negative = inhibition) at 10uM” value was -61.3%.
In the case of `CCOCCCNC(=O)C1CCN(Cc2cccc(OCc3ccccc3)c2)CC1.O=C(O)C(=O)O`, the “hERG current change (%, negative = inhibition) at 10uM” value is reported as -14.1%.
